# Sampled rows, rich in hits. Any-hit rate of the full collection: about 11%.
# BAZ2B inh – BAZ2B (human) inhibition; Q9UIF8; actives 4.4% (n = 360,000); AlphaScreen BAZ2B-H3K14Ac peptide displacement; Potency, µM (titrated, usually from 114 µM), without a hit: top-dose activity change, negative = inhibition, most hits filed as inhibitors; also: potency is read from the fitted curve at half-maximal effect; % is scaled to controls: 0 for no effect and ±100 for the full control effect; nearly all actives have a fitted effect of over 60% in size
#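 Compounds, titrated to a top concentration of 110 uM, were incubated 30 min at room temperature with preformed BAZ2B/acetyl-K14 H3 peptide complex (50 nM each). Proximity signal was measured by AlphaScreen after 20 min with beads.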
# JMJD2A Tudor – inhibitors of human JMJD2A Tudor domain; AlphaScreen JMJD2A-Tudor / H3K4me3 peptide binding; actives 4.4% (n = 390,000); Potency, µM (top dose mostly 114 µM), for the others: top-dose activity change, negative = inhibition, most hits filed as inhibitors; also: potency is read from the fitted curve at half-maximal effect; % is scaled to controls: 0 for no effect and ±100 for the full control effect; nearly all actives have a fitted effect of over 50% in size
# L3MBTL1 inh – inhibitors of human L3MBTL1; Q9Y468; AlphaScreen L3MBTL1–H3K9me1 peptide binding; Potency, µM (titrated, usually from 57.1 µM), without a hit: at the highest dose activity, negative = inhibition, hits mostly inhibitors; actives 0.66% (n = 230,000); AID 485360; also: potency is read from the fitted curve at half-maximal effect; % is scaled to controls: 0 for no effect and ±100 for the full control effect; nearly all actives have a fitted effect of over 60% in size
#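 Read-out is AlphaScreen signal from streptavidin donor and nickel chelate acceptor beads (10 ug/mL final each) bridging L3MBTL1 (50 nM) and biotinylated K9-monomethylated H3(1-15) peptide (75 nM), after 30 min compound exposure at room temperature.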
# HP1b chromo inh – HP1-beta chromodomain-methylated histone interaction inhibition | AlphaScreen HP1-beta / biotin-H3K9me3 peptide binding | Potency, µM (doses to about 114 µM), for inactives: at the highest dose activity change, negative = inhibition, most hits filed as inhibitors | actives 0.56% (n = 390,000) | P83916; also: potency is read from the fitted curve at half-maximal effect; nearly all actives have a fitted effect of over 70% in size
# Target sequence (P83916 whole entry, looked up): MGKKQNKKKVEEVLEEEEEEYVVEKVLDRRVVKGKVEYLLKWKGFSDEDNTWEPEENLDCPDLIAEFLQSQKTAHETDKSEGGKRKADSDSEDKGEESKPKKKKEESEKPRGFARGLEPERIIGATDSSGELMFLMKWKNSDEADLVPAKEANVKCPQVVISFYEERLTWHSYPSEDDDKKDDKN
#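 HP1-beta protein (50 nM final) preincubated 30 min at room temperature with biotinylated H3(1-18)K9me3 peptide (50 nM) in PBS pH 7.4, 0.01% Tween-20, then compound added for 30 min. AlphaScreen streptavidin donor/nickel chelate acceptor beads (10 ug/mL final), 30 min dark, luminescence read.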
# G9a block – inhibitors of human histone lysine methyltransferase G9a. AID 504332. Q96KQ7. G9a H3K9 monomethylation, AlphaScreen, 2 h. actives 8.8% (n = 350,000). Potency, µM (doses to about 102 µM), without a hit: at the top dose activity, negative = inhibition, most hits filed as inhibitors; also: potency is read from the fitted curve at half-maximal effect; % is scaled to controls: 0 for no effect and ±100 for the full control effect; nearly all actives have a fitted effect of over 75% in size
#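 AlphaScreen detection with an anti-monomethyl H3K9 antibody quantified product after a 2 h room-temperature reaction containing 500 nM biotinylated H3K9 peptide, 20 µM SAM and 20 nM enzyme, which had been preincubated 15 min with compound.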
# PI5P4Ka inh – inhibitors of human PI5P4K alpha; actives 1.2% (n = 330,000); max response, %; P48426; AID 652105; PI5P4Kalpha enzyme, ADP-Glo luminescence, 60 min; active compounds read low; active = max response of -50% or lower; inconclusive = between -30% and -50%; inactive = -30% or higher; also: value at the top dose of about 77 µM; % is scaled to controls: 0 for no effect and ±100 for the full control effect
# Target sequence (P48426 whole entry, looked up): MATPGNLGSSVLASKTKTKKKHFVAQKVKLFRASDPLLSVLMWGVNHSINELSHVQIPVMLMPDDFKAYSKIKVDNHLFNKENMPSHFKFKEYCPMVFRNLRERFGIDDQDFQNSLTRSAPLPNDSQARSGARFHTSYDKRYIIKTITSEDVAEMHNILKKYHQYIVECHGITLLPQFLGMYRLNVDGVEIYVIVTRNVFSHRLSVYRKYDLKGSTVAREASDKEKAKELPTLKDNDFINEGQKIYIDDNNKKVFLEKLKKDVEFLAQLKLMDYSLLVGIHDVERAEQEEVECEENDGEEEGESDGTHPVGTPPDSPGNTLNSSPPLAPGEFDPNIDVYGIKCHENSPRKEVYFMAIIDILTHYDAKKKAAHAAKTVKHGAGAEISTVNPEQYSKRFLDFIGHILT
#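 ADP-Glo luminescence end-point read after a 60 min room-temperature kinase reaction of PI5P4Kalpha plus substrate, initiated with ATP at 5 microM final. Buffer: 0.038 M HEPES pH 7.4, EGTA, 0.1% CHAPS, 5% DMSO.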
# * marks the source's active call; other numbers are inactive results; ? = inconclusive; · = no result shown; ! = a repeat was not active; [ ] = another dose, or the depositor's remark. Unless noted, calls follow the shape of the dose curve; as a rule, active = well fitted inhibition curve with a large enough effect; inconclusive = small, poorly fitted or top-dose-only effect; inactive = no such curve, though single readings can be large or run the other way.
SMILES,BAZ2B inh,JMJD2A Tudor,L3MBTL1 inh,HP1b chromo inh,G9a block,PI5P4Ka inh
CCOc1ccc(CNC(=O)CCS(=O)(=O)c2cc3c4c(c2)CCN4C(=O)CC3)cc1OC,-5%,-2%,·,25%,-8%[59 µM],·
COc1cccc(CNCCSc2nnnn2C)c1OCc1ccc(Cl)cc1,-24%,-2%,·,22%,2%[59 µM],·
O=c1c(N2CCN(c3ccc(F)cc3)CC2)csc2ccc(F)cc12,-29%,-16%,·,25%[57 µM],-5%[59 µM],·
COc1ccc(N2CCN(S(=O)(=O)c3ccc4oc(=O)c5ncn(C)c5c4c3)CC2)cc1,-26%,-6%,·,30%,-7%[59 µM],·
COc1cc(NC(=O)CSc2nnc3c4ccccc4n(C)c3n2)cc(OC)c1OC,·,-16%,·,-1%,·,·
Cc1c(NS(=O)(=O)c2cc(C(=O)NCCN(C)C)ccc2Cl)c(=O)n(-c2ccccc2)n1C,79µM*,?,·,10%,?,-7
COC(=O)c1oc2ccc(Br)cc2c1NC(=O)CCN1CCOCC1,-3%,-12%,1%,19%,-21%,·
CC1=NN2C(=N)/C(=C\c3ccc(SCc4ccccc4)o3)C(=O)N=C2S1,-39%,?,·,11%,21%[12.7 µM],?
Cc1cc(C)cc(NC(=O)CCc2c(C)nc3c(c2C)c(=O)n(C)c(=O)n3C)c1,-10%,-5%,·,62%,-12%[59 µM],·
CCN(CC)S(=O)(=O)c1cccc(C(=O)N/N=C/c2ccc(O)c(O)c2O)c1,40µM*,?,?,?,1.8µM*,-70*
COc1ccc(C(=O)N/C(=C\c2cn(S(=O)(=O)N(C)C)c3ccccc23)C(=O)NCCCn2ccnc2)cc1,32µM*,?,·,22%,1%,-6
Cc1cccc(OCCNc2cc(N3CCOCC3)ccc2[N+](=O)[O-])c1,?,?,-23%,-19%,10µM*,·
S=c1[nH]nc(COc2ccccc2)n1C1CCCCC1,0%,50µM*,-2%[11.4 µM],9%,2.5µM*,0
CN(C)C(=O)c1ccc(Nc2ncnc3sc4c(c23)CCCCC4)cc1,-16%,-20%,·,-6%,1%,?
Cc1c(Cl)c(-c2n[nH]c(=S)n2Cc2ccco2)nn1C,-9%,8.9µM*,·,20%,7.9µM*,2
COc1ccc2c(c1)c(C(O)CN1CCC(Cc3ccccc3)CC1)c(C)n2C (centres undefined),35µM*,28µM*,?,?,?,1
CCOC(=O)C1C(=O)NC(SCC(=O)Nc2nccs2)=C(C#N)C1c1ccccc1OCC (centres undefined),-35%,56µM*,-2%,?,1.6µM*,·
CC(=O)Nc1nc2ccccc2n1CCN(C)C,-37%,40µM*,-1%,-4%,40µM*,1
O=c1oc2ccccc2cc1-c1csc(Nc2nc3ccc(F)cc3s2)n1,-6%,·,-6%,·,27%[59 µM],·
Cc1nn(S(=O)(=O)c2ccc(C(C)C)cc2)c(C)c1S(=O)(=O)N1CCCCC1,-23%,-15%,·,22%[57 µM],-39%[59 µM],·
CCN(Cc1ccccc1)C(=O)Cn1ncc2c(=O)oc3ccc(C)cc3c21,-2%,-3%,·,47%,?,·
Cc1onc(-c2ccccc2)c1C(=O)NC(=S)NNC(=O)c1ccccc1O,35µM*,79µM*,?,-6%,-4%[59 µM],-3
O=[N+]([O-])c1ccc2nc[nH]c2c1,·,-3%,·,13%[57 µM],·,1
O=C(O)C1CCC(C(=O)O)O1 (centres undefined),·,45µM*,·,-11%[57 µM],·,-1
Clc1cc(Br)ccc1OCCOCCN1CCCC1,?,32µM*,-1%,?,40µM*,5
SMILES,BAZ2B inh,JMJD2A Tudor,L3MBTL1 inh,HP1b chromo inh,G9a block,PI5P4Ka inh
C=C(C)C(=O)Nc1cccc(C2=NOC3(C2)C[C@H](C(N)=O)N(C(=O)c2ccccc2C(=O)c2ccccc2)C3)c1 (some centres undefined),10µM*,7.9µM*,·,?,?,-26
CCNc1ncc2nc(-c3ccc(F)cc3)c(=O)n(CCC#N)c2n1,·,·,·,·,-2%[12.7 µM],·
Cc1cccc(NC(=S)NNc2cccc(Cl)c2)c1,10µM*,56µM*,·,10µM*,32µM*,1
Oc1c(C(c2ccccc2)N2CCc3ccccc3C2)sc2ncnn12 (centres undefined),12%,32µM*,?,?,4µM*,-13
O=C(c1ccccc1)c1coc2c1C(=O)c1ccccc1C2=O,32µM*,-19%,-16%,?,45µM*,5
O=C(/C=C/c1ccco1)OCc1nnc(-c2ccccc2)o1,50µM*,-26%,·,6%,50µM*,-26
COCCN1CCn2c(nc3cc(NC(=O)NC4CCCCC4)ccc32)C1,-34%,?,·,40%,?,-29
COc1ccc(Nc2nnc(SCC3CCCCO3)s2)cc1 (centres undefined),-22%,-18%,·,17%,?,-5
O=C(Nc1ccccc1N1CCCC1)C1CCN(S(=O)(=O)c2cccc(C(F)(F)F)c2)CC1,?,?,-6%,43%,14µM*,-6
CC(C)NCC(O)c1ccc2ccccc2c1 (centres undefined),11%,-6%,-5%,45%,-49%[59 µM],4
COc1ccc(N2CCN(C3CCCCC3NS(=O)(=O)c3ccc(Cl)cc3)CC2)cc1 (centres undefined),10µM*,?,·,7%,·,7
O=C(O)COc1ccccc1/C=N/Nc1ccc(S(=O)(=O)Nc2ccc(Cl)cc2)cc1[N+](=O)[O-],35µM*,?,-29%,?,35µM*,-29
Cc1ccc(C(=O)NCC(=O)OCC(=O)NCCc2ccccc2)s1,?,50µM*,?,-8%,-9%,?
O=C(Nc1cccc(F)c1)N1CC[C@@]2(CCCN(C(=O)c3ccncc3)C2)C1,·,·,·,·,-29%[12.7 µM],·
COc1ccc(-c2cc(=O)oc3cc(OCC(=O)Nc4ccccn4)ccc23)cc1,-27%,18µM*,·,19%,18%,?
CC(Sc1nc2c([nH]c3ccccc32)c(=O)n1-c1ccccc1)c1ccccc1 (centres undefined),-30%,?,·,6%[57 µM],-28%[59 µM],·
CCCN(Cc1cc2ccc(C)cc2[nH]c1=O)C(=O)c1ccccn1,3%,-20%,2%,-14%,32µM*,-29
Cc1oc(C)c2c(=O)ccc3c(c12)OC(N)=C(C#N)C3c1ccc(F)cc1 (centres undefined),56µM*,-11%[11.4 µM],28µM*,?,?,?
[O-][n+]1onc2c1CCC(=N/O)/C2=N\Nc1ccccc1,50µM*,·,?,·,25µM*,·
Cc1cccc(N2CCN(c3ccc(C(=O)O)cc3NC(=O)c3cccc(Cl)c3)CC2C)c1 (centres undefined),?,56µM*,·,-17%,-46%[59 µM],·

# High-throughput results: PubChem BioAssay, National Center for Advancing Translational Sciences (NCATS)
